The whole screen tested about 220,000 compounds, of which about 300 (0.14%) were called active. Shown is part of a subset that was picked to be rich in actives. A number with no mark means an inactive call.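 How the source made its calls: active means inhibition of at least 40%; inactive means inhibition below 40%.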
Each molecule was assayed against Coagulation factor XI (Homo sapiens) (UniProt P03951) (assay: human FXIa protease inhibitors, primary screen, biochemical, 1536-well (AID 798;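 further: fluorescence of freed AMC excited at 355 nm; 0% = enzyme without compound and 100% = no enzyme blank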)). Settings: purified FXIa, Boc-Glu-Ala-Arg-AMC fluorogenic substrate; at 5 µM; active compounds read high.
Coagulation factor XI (Homo sapiens), sequence (P03951 19-387 limits assumed): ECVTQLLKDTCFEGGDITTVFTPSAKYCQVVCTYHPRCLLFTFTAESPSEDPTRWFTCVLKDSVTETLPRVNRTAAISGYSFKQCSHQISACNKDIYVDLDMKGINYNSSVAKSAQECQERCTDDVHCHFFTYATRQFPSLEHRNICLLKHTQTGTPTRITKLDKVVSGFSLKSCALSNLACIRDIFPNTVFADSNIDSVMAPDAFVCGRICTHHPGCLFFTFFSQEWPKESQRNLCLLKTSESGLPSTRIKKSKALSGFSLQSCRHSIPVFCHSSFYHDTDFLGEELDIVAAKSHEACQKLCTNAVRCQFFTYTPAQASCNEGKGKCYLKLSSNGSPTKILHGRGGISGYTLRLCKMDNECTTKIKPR
Coagulation factor XI (Homo sapiens), sequence (P03951 388-625 limits assumed): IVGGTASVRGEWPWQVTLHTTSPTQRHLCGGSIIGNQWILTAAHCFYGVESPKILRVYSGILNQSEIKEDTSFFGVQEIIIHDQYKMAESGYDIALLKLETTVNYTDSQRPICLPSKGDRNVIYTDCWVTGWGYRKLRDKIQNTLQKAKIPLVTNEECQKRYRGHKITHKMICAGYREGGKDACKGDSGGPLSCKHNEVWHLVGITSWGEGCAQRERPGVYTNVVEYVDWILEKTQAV
`NCC(O)c1ccc(O)cc1` (stereo not given) was tested, and the inhibition was 47.9% (active). For `Cc1ccc(Cn2c(C)c3cnn(CC(=O)N4CCC5(CC4)OCCO5)c(=O)c3c2C)cc1`, the inhibition was -2.43%. For `CSc1ccc(C(=O)C2CCCN(Cc3ccn[nH]3)C2)cc1` (stereo not given), the inhibition was 2.72%. Work on `CCCCCn1c(=O)c(C(=O)NCc2ccccn2)c(O)c2ccccc21` yielded an inhibition of 4.5%. `CC(C)c1ccc(-n2c(O)c(/C=N/N3CCOCC3)c(=O)[nH]c2=S)cc1` was tested, and the inhibition was -2.81%.

Source: PubChem BioAssay AID798 (PCMD, 2007)
